From PubChem BioAssay (NCI)
Compounds without any hit were thinned out: in the full panel of roughly 79,000, 15% have a hit. Active and inactive are the calls of the source. Rule as the data show it: active = growth inhibition above about 70%; inactive = the rest.

Assays:
[1] = NCI Yeast Anticancer Drug Screen. Data for the rad50 strain (AID 155);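 also: 0% = growth of vehicle-only cultures of the same strain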; details: S. cerevisiae rad50 strain growth inhibition, active compounds read high
Summary of the method: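 Growth of the mutant yeast was measured after compound exposure and referenced to vehicle-treated cultures.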

[2] = NCI Yeast Anticancer Drug Screen. Data for the mec2-1 strain (AID 157); details: S. cerevisiae mec2-1 strain, active compounds read high
Summary of the method: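 Compounds were applied to mec2-1 yeast cells. Their growth was then compared with that of vehicle-treated cultures to give growth inhibition.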

[3] = NCI Yeast Anticancer Drug Screen. Data for the sgs1 mgt1 strain (AID 161);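 also: 0% = growth of cultures given vehicle only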; details: S. cerevisiae sgs1 mgt1 strain, active compounds read high
Summary of the method: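 Compounds are added to genetically altered yeast, and growth is compared with cultures given vehicle alone to give percent inhibition.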

[4] = NCI Yeast Anticancer Drug Screen. Data for the cln2 rad14 strain (AID 165);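 also: 0% = growth equal to vehicle treated cultures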; details: S. cerevisiae cln2 rad14 strain, active compounds read high
Summary of the method: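 Strain: cln2 rad14 yeast, altered in cell cycle control and DNA damage repair. Read-out: growth inhibition vs vehicle.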

[5] = NCI Yeast Anticancer Drug Screen. Data for the bub3 strain (AID 167); details: S. cerevisiae bub3 mutant strain, active compounds read high
Summary of the method: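 Whole-cell yeast assay. The mutant strain was incubated with compounds, and growth inhibition was determined by comparison with vehicle-treated cells.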

[6] = NCI Yeast Anticancer Drug Screen. Data for the mlh1 rad18 strain (AID 175); details: S. cerevisiae mlh1 rad18 strain growth inhibition, active compounds read high
Summary of the method: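 A repair-deficient yeast strain is exposed to test compound, and growth is scored relative to vehicle-treated controls.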

[7] = at 5.0 µM (retest, dose inferred, filed as 0.5)
[8] = at 50.0 µM (retest, dose inferred, filed as 5.0)

Measured: growth inhibition

CN1CCOC12CCC1(C)C(CCC3C4CCC(O)C4(C)CCC31)C2 (configuration not stated)
active: [1]; at 50.0 µM 77.5% | [6]; at 50.0 µM 71.8%
inactive: [1]; [7] -11% | [1]; [8] -5% | [2]; [7] -14% | [2]; [8] -8% | [2]; at 50.0 µM 5.8% | [3]; [7] -7% | [3]; [8] 9% | [3]; at 50.0 µM 58% | [4]; [7] 1% | [4]; [8] 8% | [4]; at 50.0 µM -6.75% | [5]; [7] -22% | [5]; [8] -9% | [5]; at 50.0 µM 4.75% | [6]; [7] -12% | [6]; [8] -12%

O=C1CCC(=O)N1SC(Cl)(Cl)Cl
inactive: [1]; [7] 21% | [1]; [8] 26% | [2]; [7] 20% | [2]; [8] 4% | [3]; [7] 7% | [3]; [8] 6% | [4]; [7] -11% | [4]; [8] -13% | [5]; [7] -12% | [5]; [8] 2% | [6]; [7] 2% | [6]; [8] 18%
active: [1]; at 50.0 µM 99.7% | [2]; at 50.0 µM 99.7% | [3]; at 50.0 µM 99.7% | [4]; at 50.0 µM 99% | [5]; at 50.0 µM 99.5% | [6]; at 50.0 µM 99.5%

O=[N+]([O-])/C=C\C(Cl)(Cl)Cl
active: [1]; [7] 74% | [1]; [8] 99% | [1]; at 50.0 µM 91.7% | [2]; [7] 72% | [2]; [8] 99% | [2]; at 50.0 µM 92.7% | [3]; [7] 73% | [3]; [8] 99% | [3]; at 50.0 µM 92.2% | [4]; [7] 82% | [4]; [8] 99% | [4]; at 50.0 µM 91.5% | [5]; [7] 92% | [5]; [8] 99% | [5]; at 50.0 µM 90.5% | [6]; [7] 74% | [6]; [8] 99% | [6]; at 50.0 µM 91.3%

S=c1sc(-c2ccccc2)c[se]1
inactive: [1]; [7] -1% | [1]; [8] 42% | [1]; at 50.0 µM 67% | [2]; [7] 2% | [2]; [8] 28% | [2]; at 50.0 µM 21.6% | [3]; [7] -2% | [3]; [8] 34% | [3]; at 50.0 µM 46.4% | [4]; [7] -1% | [4]; [8] 13% | [5]; [7] -1% | [5]; [8] 17% | [5]; at 50.0 µM 35.1% | [6]; [7] -5% | [6]; [8] 41% | [6]; at 50.0 µM 32.9%
active: [4]; at 50.0 µM 88.5%
